# Laboratory results published in PubChem BioAssay (NCI).
# The panel holds about 83,000 compounds, 20% with a hit somewhere; the sample as a whole holds those more often.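 Values shown are percent growth following 48 h exposure of cells in 96-well plates to a single concentration of compound; below 10 was considered active.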 A number with no mark means an inactive call. The source made the active and inactive calls.
# How the values were obtained:
# Assay in all cases: NCI-60 one-dose screen, 48 h (100 = growth as untreated, 0 = no growth, -100 = all killed)
# Conditions in all cases: 10 µM unless noted
# SR leukemia = tested on: SR leukemia
# RPMI-8226 leukemia = tested on: RPMI-8226 leukemia
# OVCAR-8 ovarian = tested on: OVCAR-8 ovarian
# OVCAR-5 ovarian = tested on: OVCAR-5 ovarian
# OVCAR-4 ovarian = tested on: OVCAR-4 ovarian
# SK-OV-3 ovarian = tested on: SK-OV-3 ovarian
# IGROV1 ovarian = tested on: IGROV1 ovarian
# OVCAR-3 ovarian = tested on: OVCAR-3 ovarian
# HS 578T breast = tested on: HS 578T breast
# NCI/ADR-RES ovarian = tested on: NCI/ADR-RES ovarian
Compound,growth (SR leukemia),growth (RPMI-8226 leukemia),growth (OVCAR-8 ovarian),growth (OVCAR-5 ovarian),growth (OVCAR-4 ovarian),growth (SK-OV-3 ovarian),growth (IGROV1 ovarian),growth (OVCAR-3 ovarian),growth (HS 578T breast),growth (NCI/ADR-RES ovarian)
CC(=O)Nc1ccc(-n2c(O)c(/C=N/NC(=O)Cc3ccccc3Nc3c(Cl)cccc3Cl)sc2=S)cc1,72.9%,106%,91.7%,114%,105%,111%,96.7%,116%,92.5%,101%
O=C(CCl)Oc1ccc(-c2ccccc2)c(Br)c1,96.9%,106%,103%,107%,105%,104%,112%,108%,108%,103%
C=C1c2nc3ccccc3n2C=C(c2ccc(OC)cc2)N1Cc1ccccc1,47.3%,39.4%,88.3%,101%,80.1%,107%,96.7%,85.4%,116%,77.4%
COc1ccc(-c2cc(-c3ccc(Nc4ccnc5cc(Cl)ccc45)cc3)nc(N3CCOCC3)n2)cc1,-18% (active),-1.81% (active),15.3%,135%,-52.1% (active),101%,103%,2.68% (active),-11.4% (active),20.8%
Brc1ccc(-c2csc(Nc3ccccn3)n2)cc1,68.8%,68%,101%,92.4%,50%,82.7%,79.4%,82.9%,114%,74%
COc1cc(-c2nn(-c3ccc(C(=O)O)cc3)cc2C(=O)O)ccc1O,32.9%,88.2%,73.2%,110%,83.8%,74.3%,81%,42.8%,76.5%,29.7%
O=C1NC(=Nc2ccc(O)cc2)S/C1=C\c1cccc(Cl)c1,23.1%,2.99% (active),84.3%,110%,90.3%,77.1%,65.7%,30.1%,63.1%,83.8%
CCOC(=O)c1c(CN2CCN(C)CC2)nc2ccc(Cl)cc2c1-c1ccccc1,-2.55% (active),25.5%,84%,69%,79.4%,90.7%,50.1%,76.8%,61%,68.7%
CN1C(=O)C2(SCC(C(=O)NCc3ccccc3)N2C(=O)C2CCCCC2)c2ccccc21 (stereo not given),83.3%,95%,92%,105%,88.1%,114%,88%,90.5%,89.3%,94.2%
Cn1nc(N)c2cc([C@@H]3Nc4ccc5[nH]ncc5c4[C@H]4C5CCC(C5)[C@@H]34)ccc21 (stereo not given in full),14.7%,47.8%,38.2%,35.1%,41.4%,41.7%,27.3%,-16.2% (active),20.6%,3.15% (active)
COc1ccc(C2CC(c3ccc4ccccc4c3)=NN2/C=C2\SC(=S)N(NC(=O)Cc3ccccc3Nc3c(Cl)cccc3Cl)C2=O)cc1 (stereo not given),20.8%,-10.1% (active),34.6%,56.8%,70%,41.9%,33.1%,2.15% (active),13.3%,9.39% (active)
O=C1/C(=C/c2ccccc2O)N=C2SCCCN12,117%,103%,98.4%,91.7%,82.9%,100%,91.3%,92.9%,87.7%,99.6%
CCOc1cc2ncc(C#N)c(Nc3ccc(OCc4cccc(F)c4)c(Cl)c3)c2cc1NC(=O)CCCCC1CCSS1 (stereo not given),92.4%,78.6%,91%,111%,99.6%,83.7%,82.2%,102%,91.3%,101%
N#Cc1nnn(-c2ccc(S(N)(=O)=O)cc2)c1NCC(=O)c1ccccc1,90.7%,87.5%,91.6%,108%,89.8%,91.9%,99.5%,106%,98.3%,105%
Cc1[nH]c(-c2ccc3cc[nH]c3c2)c2c1C(=O)CCCC2,50.9%,21.9%,46.4%,78.2%,48.5%,25.5%,36.9%,51%,21.9%,40.7%
Cc1cc(N2CCOCC2)nc(NCc2cc(Nc3ccnc4cc(Cl)ccc34)ccc2F)n1,-41.3% (active),-40.4% (active),-48.9% (active),-17.2% (active),3.65% (active),-40.8% (active),-14.1% (active),-94.2% (active),-14.2% (active),-56.9% (active)
Cc1nn(-c2cc(=O)[nH]c3ccc(Cl)cc23)c(N)c1C#N,121%,97.7%,91.6%,99.3%,89.2%,102%,73.1%,105%,103%,97.4%
NC(=NCCCOc1ccc(Cl)cc1)Nc1ccc(Cl)cc1,4.92% (active),15.1%,60.4%,30.5%,26.4%,69.2%,8.71% (active),54.3%,41.5%,53.1%
COc1cc2c(cc1-c1c(C)noc1C)ncc1nc(-c3ccccn3)n([C@H](C)COC(F)F)c12,27.8%,8.62% (active),35.1%,76.6%,52.6%,9.97% (active),52.6%,47.4%,3.88% (active),33.6%
N#Cc1nnn(-c2ccc(S(N)(=O)=O)cc2)c1NC(=O)CCl,96.1%,91.4%,101%,96.6%,103%,96.6%,104%,106%,0.129% (active),102%
COc1ccccc1NS(=O)(=O)c1ccc2oc(SC(C)C)nc2c1,54.9%,52.2%,83.1%,82.1%,53%,114%,92.1%,85.7%,95.4%,43.8%
COc1ccc(C(=O)c2sc3nc4c(c(-c5cccnc5)c3c2N)CCCC4)cc1OC,37.8%,4.67% (active),85%,86.4%,74%,104%,117%,89.9%,65.8%,89.3%
CC(=O)O[C@H]1C(=O)[C@@]2(C)[C@H]([C@H](OC(=O)c3ccccc3)[C@]3(O)C[C@H](OC(=O)[C@H](OC(=O)CCC(=O)OC4CCC(S/N=C(N)/N=C(\N)N(C)C)CC4)[C@@H](NC(=O)c4ccccc4)c4ccccc4)C(C)=C1C3(C)C)[C@]1(OC(C)=O)CO[C@@H]1C[C@@H]2O (stereo not given in full),11.3%,14%,21.8%,39.5%,40.3%,28.4%,43.1%,10.2%,-9.33% (active),44.5%
CC1=C[C@H]2c3c(c(O)c(O)c4oc5c(C)cccc5c(=O)c34)[C@H](c3cc(O)c(O)c4oc5c(C)cccc5c(=O)c34)[C@H]2C(C)(C)C1,3.62% (active),23.4%,18.1%,30.4%,11.3%,19.1%,1.21% (active),13.8%,-6.09% (active),4.23% (active)
